The nature of assay [1]: P. berghei load reduction in hepatocytes – cell-based, HepG2, luciferase luminescence, HepG2 viability, primary screen (AID 624349).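 Note: 100% = mean of DMSO negative control wells on the same plate.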 The note with it: P. berghei liver stage in HepG2, luciferase luminescence, concentration not given here; parasite load remaining: stronger effect = lower value; viability: measured here: HepG2 viability without parasites.
A short description of assay [2]: Wnt pathway potentiators raising nuclear beta-catenin – imaging, WNT3A-conditioned medium, mouse C2C12, NPC library, primary screen (AID 1117326; in the data active = nuclear beta-catenin stimulation mostly above about 4.2%, no sharp cut-off; inactive = mostly below about 10%). To be noted: stronger effect = higher value.
The nature of assay [3]: stimulators of insulin release from INS-1E, primary screen, cell-based, 5 mM glucose, NPC library (AID 1117329;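 active = compound raises insulin release from rat beta cells at 5 mM glucose, no numeric limit stated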). To be noted: rat INS-1E insulin secretion, at 10 µM, stronger effect = higher value.
Assay [4] is described as follows: growth inhibition of GSK3B-pretreated HCT116 cells – cell-based, CellTiter-Glo, 0.2 to 20 µM (AID 1117336;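 active = compounds lowering colon cancer cell viability after pretreatment blocking the GSK3B kinase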). To be noted: HCT116 viability after GSK3B inhibitor, at 20 µM, stronger effect = higher value.
Assay [5] is described as follows: inhibition of endothelial tube formation, primary screen, imaging, VEGF stimulated, CD31 staining, tube area, NPC library (AID 1117340;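 active = compound that reduces growth-factor-driven endothelial tube area in a mixed cell culture, no cutoff stated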). The note with it: VEGF-stimulated ADSC/ECFC co-culture, at 10 µM, stronger effect = higher value.
The nature of assay [6]: GLP1 release stimulators, primary, NCI-H716, NPC library (AID 1117341;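 active = compound raises GLP1 secretion from the human gut endocrine cells, with no numeric limit stated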). To be noted: NCI-H716 cells, at 10 µM, stronger effect = higher value.
The nature of assay [7]: HCT116 colon cancer cell growth inhibition, primary screen, CellTiter-Glo luminescence, NPC library (AID 1117342;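 active = compounds that lower survival of HCT116 colon cancer cells in the luminescence readout, no numeric limit stated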). The note with it: at 20 µM (top of the series). Background: Cellular ATP, detected with luciferase, serves as a proxy for viable cell number.
Assay [8] can be described thus: reduced SW480 viability measured with CellTiter-Glo, NPC library, primary (AID 1117343;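 active = compounds that lower viability of the colon cancer cells in the luminescence readout, with no numeric limit stated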). To be noted: CellTiter-Glo luminescence; at 20 µM (top of the series).
A short description of assay [9]: NPC library primary testing for decreased DLD-1 cell viability via CellTiter-Glo (AID 1117346;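 active = compounds that lower survival of DLD-1 colon cancer cells in the luminescence readout, no cutoff given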). The note with it: DLD-1 viability, CellTiter-Glo luminescence; at 20 µM (top of the series).
For assay [10], the target named is 6-phosphogluconate dehydrogenase, decarboxylating (Homo sapiens) (UniProt P52209). As to the kind of experiment: inhibition of human phosphogluconate dehydrogenase – biochemical, recombinant enzyme, NADPH absorbance, primary screen (AID 1159550;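 active = at least 20% inhibition of 6-phosphogluconate dehydrogenase activity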). To be noted: recombinant 6PGD, NADPH absorbance 341 nm; at 10 µM; stronger effect = higher value.
6-phosphogluconate dehydrogenase, decarboxylating (Homo sapiens), sequence (P52209 whole entry, looked up): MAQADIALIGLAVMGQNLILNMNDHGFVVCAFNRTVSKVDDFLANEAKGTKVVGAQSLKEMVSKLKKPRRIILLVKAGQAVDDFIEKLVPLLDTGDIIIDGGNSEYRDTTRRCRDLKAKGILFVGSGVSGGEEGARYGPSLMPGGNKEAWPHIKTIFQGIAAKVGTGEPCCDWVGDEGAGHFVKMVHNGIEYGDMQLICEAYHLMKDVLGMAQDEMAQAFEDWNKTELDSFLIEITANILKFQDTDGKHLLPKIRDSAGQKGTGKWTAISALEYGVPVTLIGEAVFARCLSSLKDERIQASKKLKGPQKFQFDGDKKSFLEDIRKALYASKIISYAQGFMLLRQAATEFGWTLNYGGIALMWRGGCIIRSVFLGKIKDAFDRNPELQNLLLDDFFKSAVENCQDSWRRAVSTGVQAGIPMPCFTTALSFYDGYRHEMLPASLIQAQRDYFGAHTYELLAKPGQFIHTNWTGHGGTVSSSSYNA
A short description of assay [11]: EMT-state selective cytotoxicity in co-culture – imaging, PC-3E GFP, TEM4-18 mCherry, primary screen (AID 1345086;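 active = compounds killing one labelled cell type while sparing the other, by normalised counts and ratio limits, not self-fluorescent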;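 for all read-outs here: cells exposed to compound for 72 h before imaging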;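 for red/green cell ratio (normalised): normalised mesenchymal count divided by normalised epithelial count so high means epithelial killing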). The note with it: PC-3E GFP / TEM4-18 mCherry co-culture, imaging cell counts, at 1 µM; for red/green cell ratio (normalised): actives lie on both sides.
Assay [12] relates to Aerobactin synthetase IucA (Klebsiella pneumoniae hvKP1). Briefly: IucA enzyme inhibition, primary screen, biochemical, Spectrum library (AID 1346200; call rule not given here;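 note: 100% = wells without compound and 0% = wells lacking enzyme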). To be noted: malachite green pyrophosphate, A620, at 8 µM, stronger effect = lower value.
Assay [13] addresses Mitogen-activated protein kinase 7 (Homo sapiens) (UniProt Q13164). As to the kind of experiment: Gal4-ERK5 driven luciferase induction – cell-based, HTS, primary screen (AID 1508626;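 active = luciferase signal above three times the same-plate solvent-only control wells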;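 note: luciferase driven by Gal4-ERK5 fusion binding five Gal4 sites before minimal TATA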). To be noted: HeLa Gal4-ERK5 transactivation, 18 h, at 5 µM, stronger effect = higher value.
Assay [14] in a line: viability loss with induced miR-34 in A549 – imaging, A549 dox-inducible miR-34, nuclei and caspase counts, primary screen (AID 1347080;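 active = compounds whose cell count with miR-34 switched on is under 0.7 times the count with it off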). The note with it: A549 miR-34 inducible, Hoechst nuclei count, 48 h.
Assay [15] addresses NAD(+) hydrolase SARM1 (Homo sapiens) (UniProt Q6SZW1). As to the kind of experiment: blocking NAD cleavage by SARM1 SAM-TIR – cell lysate, NAD-Glo luminescence (AID 1508614;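 active = compound whose remaining NAD level is above about 45 nM, limit read from the data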;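 note: higher remaining NAD means stronger inhibition of SARM1 NADase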). The note with it: SAM-TIR HEK293T lysate NADase, at 1 µM, stronger effect = higher value.
Assay [16] is described as follows: galactose survival enhancers in mitochondrial complex I cybrids – cell-based, galactose medium, ATP luminescence, primary screen (AID 1645843;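 active = z-score of at least 1.8 in each of two replicates, scored against plate mean and spread of sample wells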;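 note: positive z means more ATP and so rescue of galactose-driven cybrid death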). To be noted: complex I mutant cybrid cells, 72 h, stronger effect = higher value.
Assay [17] can be described thus: yeast 75Q aggregation reduction – 75Q-TubU reporter (AID 1593). The note with it: Yeast 75Q polyglutamine aggregation reporter.
A short description of assay [18]: blockers of cytochrome c efflux from mitochondria – biochemical, purified mitochondria (AID 1603).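 Note: mouse liver mitochondria challenged with calcium chloride; signal normalized to the plate average as 100%.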 To be noted: stronger effect = lower value.
Assay [19] in a line: polyglutamine aggregate formation blockers (AID 1604). To be noted: polyglutamine-induced protein aggregation inhibition assay; stronger effect = higher value; tested at 2.5 µM.
Where [20] appears, read: measured here: epithelial PC-3E GFP cell survival.
[21] abbreviates: measured here: mesenchymal TEM4-18 mCherry cell survival.
[22] abbreviates: measured here: relative caspase fold change +Dox/-Dox.
The mark [23] stands for this setting: measured here: total cells with miR-34 induction, stronger effect = lower value.
The mark [24] stands for this setting: measured here: total cells without miR-34 induction.

Each structure is given as a SMILES string. Where “and” joins values, the source holds several entries; their conditions need not be identical. Equal entries are not always repeated. Calls of active or inactive are those of the source. Cut-off read from the data, not from the text of the source, unless noted: active = parasite load remaining mostly below about 12% (no sharp cut-off); inactive = mostly above about 10%.

Mitogen-activated protein kinase 7 (Homo sapiens), sequence (Q13164 whole entry, looked up, the tested form may be a part): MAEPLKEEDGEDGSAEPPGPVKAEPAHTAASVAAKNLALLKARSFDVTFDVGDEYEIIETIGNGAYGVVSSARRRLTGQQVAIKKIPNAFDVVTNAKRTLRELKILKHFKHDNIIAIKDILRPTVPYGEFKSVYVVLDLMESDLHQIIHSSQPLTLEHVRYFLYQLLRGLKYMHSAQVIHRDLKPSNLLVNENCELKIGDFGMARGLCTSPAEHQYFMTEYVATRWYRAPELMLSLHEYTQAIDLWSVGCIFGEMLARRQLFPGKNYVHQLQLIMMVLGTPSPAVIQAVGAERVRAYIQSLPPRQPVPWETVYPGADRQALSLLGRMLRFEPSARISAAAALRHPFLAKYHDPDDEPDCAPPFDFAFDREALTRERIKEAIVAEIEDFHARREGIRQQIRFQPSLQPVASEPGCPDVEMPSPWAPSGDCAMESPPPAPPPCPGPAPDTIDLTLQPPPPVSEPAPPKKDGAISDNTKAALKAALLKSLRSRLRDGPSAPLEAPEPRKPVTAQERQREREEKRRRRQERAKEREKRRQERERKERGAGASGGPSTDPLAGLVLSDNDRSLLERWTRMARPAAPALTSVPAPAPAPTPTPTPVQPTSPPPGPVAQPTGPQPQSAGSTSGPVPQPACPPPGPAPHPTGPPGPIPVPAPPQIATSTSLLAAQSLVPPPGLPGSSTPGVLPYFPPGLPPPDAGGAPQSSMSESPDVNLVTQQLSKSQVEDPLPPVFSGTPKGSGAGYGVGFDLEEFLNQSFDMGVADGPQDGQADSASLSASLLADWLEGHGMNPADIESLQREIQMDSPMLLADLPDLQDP
NAD(+) hydrolase SARM1 (Homo sapiens), sequence (Q6SZW1 whole entry, looked up): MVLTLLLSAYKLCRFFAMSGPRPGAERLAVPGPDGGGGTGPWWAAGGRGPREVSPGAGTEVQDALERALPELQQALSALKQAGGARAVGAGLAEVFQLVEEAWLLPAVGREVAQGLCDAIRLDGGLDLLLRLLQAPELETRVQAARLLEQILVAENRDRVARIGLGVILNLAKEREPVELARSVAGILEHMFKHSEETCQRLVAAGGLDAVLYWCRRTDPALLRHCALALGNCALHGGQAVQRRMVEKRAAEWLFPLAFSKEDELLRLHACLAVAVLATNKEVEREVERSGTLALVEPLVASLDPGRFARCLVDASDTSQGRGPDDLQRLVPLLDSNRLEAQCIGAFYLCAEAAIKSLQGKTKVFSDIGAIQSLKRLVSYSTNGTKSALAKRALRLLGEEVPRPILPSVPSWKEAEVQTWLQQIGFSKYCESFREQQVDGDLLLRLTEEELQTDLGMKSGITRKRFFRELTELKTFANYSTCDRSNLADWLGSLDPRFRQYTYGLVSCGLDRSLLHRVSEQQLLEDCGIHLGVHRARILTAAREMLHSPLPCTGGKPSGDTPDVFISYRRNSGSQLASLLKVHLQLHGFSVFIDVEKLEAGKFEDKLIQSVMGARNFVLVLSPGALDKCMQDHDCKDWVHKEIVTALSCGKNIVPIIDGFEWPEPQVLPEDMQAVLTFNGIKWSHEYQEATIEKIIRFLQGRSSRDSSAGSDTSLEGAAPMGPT

The term viability denotes a read-out of living cells in per cent, often relative to untreated cells. The term inhibition denotes the relative decrease from the control value, in per cent. Turning to `O=C1c2ccccc2C(=O)c2ccccc21`, the parasite load remaining in assay [1] is 115% (inactive). Further, in assay [1], the viability was determined as 67.1%. Besides, the nuclear beta-catenin stimulation was 1.3% (inactive) in [2] (at 10 µM) and 0.4% in assay [2] (stimulation, at 2 µM). In [3], the insulin secretion stimulation was -1.4% (inactive). Moreover, the viability decrease in assay [4] was 2.3% (inactive). Further, the tube area decrease in assay [5] was 6.7% (inactive). Also, in [6], the GLP1 secretion stimulation is 1.9% (inactive). For the same compound, the inhibition of viability in assay [7] is -45% (inactive). In addition, the viability decrease (inhibition) in assay [8] was 31.6% (inactive); in assay [9], 4.05% (inactive). For the same compound, in [10], the inhibition was -2.54% (inactive). The red/green cell ratio (normalised) in assay [11] is 0.79 (inactive). For the same compound, the normalised cell number in [11] (setting [20]) is 1.17; in assay [11] (setting [21]), 0.92. Moreover, the activity remaining in [12] was 119% (inactive). Moreover, in [13], the luciferase signal was 100 AU (inactive).

Take `CCNc1nc(Cl)nc(NCC)n1`: the nuclear beta-catenin stimulation in [2] (at 10 µM) was 0.8% (inactive); in [2] (stimulation, at 2 µM), 2.2%. For the same compound, in assay [3], the insulin secretion stimulation is -1.4% (inactive). Besides, the viability decrease in [4] is -15.2% (inactive). Besides, the tube area decrease in assay [5] was 8.9% (inactive). Also, the GLP1 secretion stimulation in [6] was 1.7% (inactive). In assay [7], the inhibition of viability was 3.93% (inactive). In addition, the viability decrease (inhibition) in [8] is -14.9% (inactive); in assay [9], -16.6% (inactive). In assay [10], the inhibition was 4.55% (inactive). The activity remaining in assay [12] is 94.3% (inactive). For the same compound, in [13], the luciferase signal is 52 AU (inactive).

Regarding `C=C(C)[C@H]1CN[C@H](C(=O)O)[C@H]1CC(=O)O`, the nuclear beta-catenin stimulation in [2] (at 10 µM) is 0% (inactive); in [2] (stimulation, at 2 µM), 1.5%. Also, the insulin secretion stimulation in assay [3] was -1.6% (inactive). In addition, the viability decrease in assay [4] is 3.4% (inactive). In [5], the tube area decrease is -7.3% (inactive). Further, the GLP1 secretion stimulation in assay [6] is -2% (inactive). Besides, the inhibition of viability in [7] was -16% (inactive). The viability decrease (inhibition) is -0.1% (inactive) in assay [8] and -1.8% (inactive) in assay [9]. The inhibition in [10] is 2.88% (inactive). Also, the fold change is 1.1 (inactive) and 0.956 (inactive) in [14] (stronger effect = lower value); 0.95 (inactive) in assay [14] (stronger effect = lower value, cell number ratio, induced over uninduced); 1.24 and 0.883 and 0.751 in [14] (setting [22]). Besides, the cell count is 10600 and 5610 and 8280 in [14] (setting [23]); 9620 and 5900 and 8660 in assay [14] (setting [24]). In addition, in assay [15], the remaining NAD is 10 nM (inactive). Besides, in assay [13], the luciferase signal was 68 AU (inactive). Besides, the z-score in assay [16] was 0.445 (inactive) and 0.325 (inactive).

In assay [17], `C[C@H]1C(=O)O[C@@H]2CCN3CC=C(COC(=O)[C@](C)(O)[C@]1(C)O)[C@H]23` had a score of 1.29. Moreover, in [18], the cytochrome c release ratio turned out to be 0.94. Further, the inhibition of aggregation in [19] is 36.1%. Besides, the parasite load remaining in assay [1] is 96.1% (inactive) and 65.8% (inactive) and 70.5% (inactive). For the same compound, in assay [1], the viability was 103% and 66% and 74.5%. In addition, the nuclear beta-catenin stimulation in assay [2] (at 10 µM) is -0.7% (inactive); in assay [2] (stimulation, at 2 µM), -0.6%. Besides, the insulin secretion stimulation in assay [3] is -0.1% (inactive). In [4], the viability decrease is -4.9% (inactive). Moreover, the tube area decrease in assay [5] is 17.9% (inactive). The GLP1 secretion stimulation in [6] is -1.4% (inactive). For the same compound, the inhibition of viability in assay [7] was -6% (inactive). The values for the viability decrease (inhibition) in assay [8] and in assay [9] were -1.2% (inactive) and -12.1% (inactive), respectively. Besides, in [10], the inhibition is 17% (inactive). The red/green cell ratio (normalised) in [11] was 1.08 (inactive). Further, the normalised cell number in [11] (setting [20]) amounted to 0.97; in assay [11] (setting [21]), 1.05. In assay [12], the activity remaining was 111% (inactive). In addition, the fold change was 0.8 (inactive) in [14] (stronger effect = lower value) and 1.54 in assay [14] (setting [22]). Also, the cell count in assay [14] (setting [23]) was determined as 8710; in assay [14] (setting [24]), 10900. Also, the luciferase signal in assay [13] is 56 AU (inactive).

Turning to `COc1c2c(cc3c1OCO3)CCN(C)C2`, the parasite load remaining in [1] was 101% (inactive) and 78.2% (inactive). The viability in assay [1] is 102% and 69.9%. Moreover, the nuclear beta-catenin stimulation is 0.2% (inactive) in [2] (at 10 µM) and 1.3% in assay [2] (stimulation, at 2 µM). For the same compound, in [3], the insulin secretion stimulation is -1.1% (inactive). For the same compound, the viability decrease in assay [4] was 5% (inactive). Besides, the tube area decrease in [5] is 4.7% (inactive). Also, in assay [6], the GLP1 secretion stimulation was -0.1% (inactive). For the same compound, in assay [7], the inhibition of viability is -4.7% (inactive). For the same compound, the viability decrease (inhibition) is 36.7% (inactive) in [8] and 4.85% (inactive) in assay [9]. Further, in assay [10], the inhibition is 1.73% (inactive). Besides, the activity remaining in assay [12] is 120% (inactive). For the same compound, the fold change is 0.866 (inactive) in [14] (stronger effect = lower value) and 1.09 in assay [14] (setting [22]). The cell count amounted to 9520 in [14] (setting [23]) and 11000 in assay [14] (setting [24]).

Source of the values: PubChem BioAssay.
